Laboratory results: PubChem BioAssay (NCI)
This is part of a sample that, as a whole, favours compounds with a hit. Of some 79,000 tested, about 15% had one in any assay. Activity calls are given as the source filed them. Rule as the data show it: active = growth inhibition above about 70%; inactive = the rest.

What was measured:
[1] = NCI Yeast Anticancer Drug Screen. Data for the rad52 strain (AID 147);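 also: 0% = growth of vehicle-treated control cultures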; conditions: S. cerevisiae rad52 mutant growth inhibition, active compounds read high
How it was run: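 Read-out: growth inhibition versus vehicle-treated controls. Cells were a DNA repair-deficient yeast strain treated with compounds.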

[2] = NCI Yeast Anticancer Drug Screen. Data for the wt1 strain (AID 149);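 also: 0% = growth of vehicle-treated wt1 cultures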; conditions: S. cerevisiae wt1 strain (SPY 50644) growth inhibition, active compounds read high
How it was run: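 Using yeast strain wt1, compound-induced growth inhibition was determined against vehicle-treated cultures.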

[3] = NCI Yeast Anticancer Drug Screen. Data for the rad50EPP+ strain (AID 151);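 also: 0% = growth of vehicle-treated control cultures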; conditions: S. cerevisiae rad50 mutant strain, active compounds read high
How it was run: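 Growth inhibition read against vehicle controls in rad50EPP+ yeast, a strain altered in DNA damage repair, after compound exposure.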

[4] = NCI Yeast Anticancer Drug Screen. Data for the mgt1 strain (AID 153); conditions: S. cerevisiae mgt1 mutant growth inhibition, active compounds read high
How it was run: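 mgt1 yeast grown with test compound; read-out is growth inhibition versus vehicle-treated cultures.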

[5] = NCI Yeast Anticancer Drug Screen. Data for the rad50 strain (AID 155);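 also: 0% = growth of vehicle-only cultures of the same strain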; conditions: S. cerevisiae rad50 strain growth inhibition, active compounds read high
How it was run: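 Relative growth inhibition (compound vs vehicle) was measured in yeast with a defined repair-gene alteration.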

[6] = NCI Yeast Anticancer Drug Screen. Data for the mec2-1 strain (AID 157); conditions: S. cerevisiae mec2-1 strain, active compounds read high
How it was run: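 Yeast mec2-1 mutant treated with compound. Readout: growth inhibition vs vehicle controls.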

[7] = NCI Yeast Anticancer Drug Screen. Data for the sgs1 mgt1 strain (AID 161);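 also: 0% = growth of cultures given vehicle only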; conditions: S. cerevisiae sgs1 mgt1 strain, active compounds read high
How it was run: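 Mutant yeast exposed to compound; growth scored against vehicle-only wells.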

[8] = NCI Yeast Anticancer Drug Screen. Data for the CLN2oe strain (AID 163);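 also: 0% = growth of vehicle-only control cultures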; conditions: S. cerevisiae CLN2oe strain, active compounds read high
How it was run: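 Read-out: yeast growth inhibition, expressed relative to vehicle-only controls. The strain bears an engineered cell-cycle alteration.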

[9] = NCI Yeast Anticancer Drug Screen. Data for the cln2 rad14 strain (AID 165);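 also: 0% = growth equal to vehicle treated cultures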; conditions: S. cerevisiae cln2 rad14 strain, active compounds read high
How it was run: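 cln2 rad14 yeast strain; compound exposure; growth inhibition read vs vehicle controls.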

[10] = NCI Yeast Anticancer Drug Screen. Data for the bub3 strain (AID 167); conditions: S. cerevisiae bub3 mutant strain, active compounds read high
How it was run: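 Screening used yeast with an engineered genetic alteration affecting cell cycle control. Compound-exposed cultures were compared with vehicle cultures, and reduced growth was taken as inhibition.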

[11] = NCI Yeast Anticancer Drug Screen. Data for the wt2 strain (AID 169);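 also: 0% = growth of vehicle-treated yeast cultures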; conditions: S. cerevisiae wt2 strain growth inhibition, active compounds read high
How it was run: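 Read-out: growth inhibition versus vehicle-treated control cultures after compound exposure of the yeast strain.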

[12] = NCI Yeast Anticancer Drug Screen. Data for the sgs1 strain (AID 173);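 also: 0% = growth of vehicle-only control cultures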; conditions: S. cerevisiae sgs1 mutant, active compounds read high
How it was run: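 Read-out: yeast growth inhibition relative to vehicle controls, following compound exposure of a strain with a defined DNA repair/cell cycle alteration.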

[13] = NCI Yeast Anticancer Drug Screen. Data for the mlh1 rad18 strain (AID 175); conditions: S. cerevisiae mlh1 rad18 strain growth inhibition, active compounds read high
How it was run: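 Yeast w/ defined DNA-repair lesions; compound exposure; growth vs vehicle controls → % inhibition.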

[14] = NCI Yeast Anticancer Drug Screen. Data for the rad18 strain (AID 177); conditions: S. cerevisiae rad18 mutant growth inhibition, active compounds read high
How it was run: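 Readout: growth inhibition vs vehicle controls. Cells: genetically altered yeast strain, DNA repair defect.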

[15] = NCI Yeast Anticancer Drug Screen. Data for the mlh1 strain (AID 171);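 also: 0% = growth of vehicle-treated control cultures of the same strain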; conditions: S. cerevisiae mlh1 strain growth inhibition, active compounds read high
How it was run: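 Read-out: growth inhibition versus vehicle controls. Strain: engineered yeast with a defined DNA repair or cell cycle defect, compound-treated.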

[16] = at 5.0 µM (retest, dose inferred, filed as 0.5)
[17] = at 50.0 µM (retest, dose inferred, filed as 5.0)

Measured: growth inhibition

CN(C)Cc1cc(N=Nc2ccc(Cl)cc2)ccc1OC(=O)c1ccccc1
active: [4]; at 100.0 µM 82% | [5]; at 50.0 µM 90.3% | [6]; at 50.0 µM 97.2% | [7]; at 50.0 µM 98.3% | [9]; at 50.0 µM 97% | [10]; at 50.0 µM 98.5% | [12]; at 100.0 µM 74% | [13]; at 50.0 µM 98.5%
inactive: [1]; at 1.2 µM 1% | [1]; at 3.7 µM 3% | [1]; at 11.0 µM 1% | [1]; at 33.0 µM 7% | [1]; at 100.0 µM 17% | [2]; at 1.2 µM 1% | [2]; at 3.7 µM 1% | [2]; at 11.0 µM 3% | [2]; at 33.0 µM 3% | [2]; at 100.0 µM -1% | [3]; at 1.2 µM 4% | [3]; at 3.7 µM 7% | [3]; at 11.0 µM 20% | [3]; at 33.0 µM 22% | [3]; at 100.0 µM 41% | [4]; at 1.2 µM 0% | [4]; at 3.7 µM 1% | [4]; at 11.0 µM 5% | [4]; at 33.0 µM 48% | [5]; at 1.2 µM 1% | [5]; at 3.7 µM 1% | [5]; [16] -10% | [5]; at 11.0 µM 1% | [5]; at 33.0 µM 5% | [5]; [17] 10% | [5]; at 100.0 µM 11% | [6]; at 1.2 µM -3% | [6]; at 3.7 µM 3% | [6]; [16] -2% | [6]; at 11.0 µM -2% | [6]; at 33.0 µM 3% | [6]; [17] 47% | [6]; at 100.0 µM 42% | [7]; [16] 38% | [7]; [17] 48% | [8]; at 1.2 µM 3% | [8]; at 3.7 µM -1% | [8]; at 11.0 µM 1% | [8]; at 33.0 µM 0% | [8]; at 100.0 µM 5% | [9]; [16] -20% | [9]; [17] 51% | [10]; at 1.2 µM -2% | [10]; at 3.7 µM -2% | [10]; [16] -15% | [10]; at 11.0 µM -4% | [10]; at 33.0 µM 5% | [10]; [17] 54% | [10]; at 100.0 µM 23% | [11]; at 1.2 µM 1% | [11]; at 3.7 µM 2% | [11]; at 11.0 µM 6% | [11]; at 33.0 µM 21% | [11]; at 100.0 µM 52% | [12]; at 1.2 µM 0% | [12]; at 3.7 µM 5% | [12]; at 11.0 µM 9% | [12]; at 33.0 µM 42% | [13]; [16] -9% | [13]; [17] 61% | [14]; at 1.2 µM 1% | [14]; at 3.7 µM 1% | [14]; at 11.0 µM -16% | [14]; at 33.0 µM 17% | [14]; at 100.0 µM 58%

CC(C)OC(=O)Nc1ccc2nc(-c3cscn3)[nH]c2c1
inactive: [1]; at 1.2 µM -3% | [1]; at 3.7 µM -5% | [1]; at 11.0 µM -3% | [1]; at 33.0 µM 1% | [2]; at 1.2 µM -1% | [2]; at 3.7 µM 3% | [2]; at 11.0 µM -1% | [2]; at 33.0 µM -2% | [2]; at 100.0 µM 50% | [3]; at 1.2 µM 9% | [3]; at 3.7 µM 16% | [3]; at 11.0 µM 23% | [3]; at 33.0 µM 31% | [3]; at 100.0 µM 44% | [4]; at 1.2 µM -5% | [4]; at 3.7 µM -7% | [4]; at 11.0 µM -15% | [4]; at 33.0 µM 4% | [5]; at 1.2 µM -1% | [5]; at 3.7 µM -1% | [5]; [16] -4% | [5]; at 11.0 µM -3% | [5]; at 33.0 µM 10% | [5]; [17] 51% | [5]; at 50.0 µM 17.8% | [6]; at 1.2 µM 2% | [6]; at 3.7 µM 5% | [6]; [16] -4% | [6]; at 11.0 µM 8% | [6]; at 33.0 µM 16% | [6]; [17] 23% | [6]; at 50.0 µM -3.75% | [7]; [16] 1% | [7]; [17] 39% | [8]; at 1.2 µM -8% | [8]; at 3.7 µM -20% | [8]; at 11.0 µM -18% | [8]; at 33.0 µM -13% | [8]; at 100.0 µM 56% | [9]; [16] 8% | [9]; [17] 19% | [9]; at 50.0 µM 12.8% | [10]; at 1.2 µM -3% | [10]; at 3.7 µM -2% | [10]; [16] -1% | [10]; at 11.0 µM 4% | [10]; at 33.0 µM 25% | [10]; at 50.0 µM 7.85% | [11]; at 1.2 µM -1% | [11]; at 3.7 µM -2% | [11]; at 11.0 µM -4% | [11]; at 33.0 µM 2% | [15]; at 1.2 µM 1% | [15]; at 3.7 µM 1% | [15]; at 11.0 µM 3% | [15]; at 33.0 µM 16% | [12]; at 1.2 µM 2% | [12]; at 3.7 µM 3% | [12]; at 11.0 µM 8% | [12]; at 33.0 µM 18% | [13]; [16] 11% | [14]; at 1.2 µM -2% | [14]; at 3.7 µM -4% | [14]; at 11.0 µM -3% | [14]; at 33.0 µM 4%
active: [1]; at 100.0 µM 87% | [4]; at 100.0 µM 98% | [5]; at 100.0 µM 90% | [6]; at 100.0 µM 81% | [7]; at 50.0 µM 76% | [10]; [17] 81% | [10]; at 100.0 µM 97% | [11]; at 100.0 µM 97% | [15]; at 100.0 µM 96% | [12]; at 100.0 µM 97% | [13]; [17] 87% | [13]; at 50.0 µM 93.1% | [14]; at 100.0 µM 97%
